Bioassay records from PubChem.
Most compounds without a hit are left out; they make up all but 3.5% or so of the library.
SARS 3CLpro inh: SARS-CoV 3CLpro protease inhibition; P0C6X7; recombinant SARS-CoV 3CLpro, quenched FRET peptide cleavage; inhibition, % at 6 µM; 0.14% of 290,000 active; in the data active = inhibition above about 12%
BoNT A protease: blocks Botulinum neurotoxin A light chain protease | multiplex microsphere protease substrate cleavage, flow cytometry | inhibition, % at 10 µM | 0.17% of 360,000 active | AID 588499
Bead autofluor: counter-screen for toxin protease inhibitors: compound fluorescence; 3.1% of 360,000 active; AID 624483; compound autofluorescence counterscreen, microsphere flow cytometry; stronger effect = higher value; fluorescence intensity (test concentration not listed); in the data active = fluorescence intensity above about 16000; inconclusive = no clear call, values can overlap the other calls
Anthrax LF inh2: inhibitors of Bacillus anthracis lethal factor protease; P15917; multiplex microsphere protease cleavage assay, LF; inhibition, % at 10 µM; 0.12% of 360,000 active; AID 588501
BoNT F protease: BoNT F light chain protease inhibition; Multiplex microsphere protease cleavage assay, flow cytometry; inhibition, % at 10 µM; 0.22% of 360,000 active; AID 588497; in the data active = inhibition above about 35%, passing the limit was not always enough; inconclusive = no clear call, values can overlap the other calls
Hits are given with their value; i = inactive; ? = inconclusive; nt = no result given. Rule as the data show it, unless noted: active = inhibition above about 30%; inconclusive = no clear call, values can overlap the other calls; inactive = below that.

SMILES | SARS 3CLpro inh | BoNT A protease | Bead autofluor | Anthrax LF inh2 | BoNT F protease
O=[N+]([O-])c1cc(/C=N/O)ccc1Sc1ccccc1 | i | i | i | i | i
COc1cc(OC)cc(C(=O)Nn2cc(C(=O)Nc3c(F)cccc3F)c3ccccc3c2=O)c1 | i | i | i | i | i
COc1ccc(NC(=S)Nc2cnc3ccccc3c2)c(OC)c1 | i | i | i | i | i
CC(C)CCNC(=O)c1cc2c(=O)[nH]c3ccccc3c2s1 | i | i | i | i | i
O=C(COC(=O)c1ccc2ccccc2n1)Nc1ncc(C(F)(F)F)cc1Cl | i | i | 22793 | i | i
Cc1cc(=O)[nH]c(SCC(=O)N2CCc3ccccc3C2)n1 | i | i | 20691 | i | i
COc1ccc(N2C(=O)C(Cl)=C(N3CCN(Cc4ccccc4)CC3)C2=O)cc1 | i | i | i | i | i
CC(=O)Cc1nsc(NC(=O)c2cc(-c3ccc(Cl)c(Cl)c3)oc2C)n1 | i | i | 23305 | i | i
CC(C)(C)OC(=O)NCCCCCc1nnc(SCC(N)=O)o1 | i | i | i | i | i
CC1C/C(=N/NC(=O)c2cccc(F)c2)c2ccc(O)cc2C1 (centres undefined) | i | i | 20922 | i | i
COc1ccccc1N1CCN(S(=O)(=O)c2ccc(F)cc2)CC1 | i | i | i | i | i
Cc1cc(Cl)nc2c(C(C)C)cccc12 | i | i | i | i | i
Cc1c(Cc2ccccc2)sc(NC(=O)c2ccco2)c1C(N)=O | i | i | i | i | i
O=C(Nc1cccc(Cl)c1)Nc1nccs1 | i | ? | 16192 | i | i
CC(=O)Nc1ccc(NC(=O)CSCCc2ccccn2)cc1 | i | i | 19811 | i | i
Cn1c(SCC(=O)n2c3c(c4ccccc42)CCCC3)nnc1-c1ccccc1 | i | i | 22437 | i | i
CN(C)CCN1C(=O)C(=O)/C(=C(/O)c2ccccc2)C1c1ccccc1F (centres undefined) | i | i | i | i | i
O=C(Nc1cc2c3c(c1)CC(=O)N3CCC2)c1ccccc1C(F)(F)F | nt | i | i | i | i
Cc1ccc2cc(C=O)c(N(C)C)nc2c1 | i | i | i | i | i
O=C(NC1CCCCC1)N1CCC(c2nc3ccc(Cl)cc3[nH]2)CC1 | i | i | 16224 | i | i
Cn1c(-c2ccc3c(c2)OCO3)cnc1NCc1ccccc1Cl | i | i | i | i | i
O=C(c1ccccc1)c1c2c(cc3sc4ccccc4[n+]13)-c1cccc3cccc-2c13 | i | 73 | i | i | i
O=C(c1ccccc1)c1ccc(OCC(O)CN2CCCCC2)cc1 (centres undefined) | i | i | i | i | i
CCOc1ccccc1NC(=O)c1ccc(F)c(S(=O)(=O)N2CCC3(CC2)OCCO3)c1 | i | ? | 17156 | i | i
COc1ccccc1CNC(=O)C[n+]1ccccc1 | i | i | i | i | i
SMILES | SARS 3CLpro inh | BoNT A protease | Bead autofluor | Anthrax LF inh2 | BoNT F protease
COC(=O)c1cc(C(=O)c2ccc(Cl)cc2Cl)cn1C | i | ? | 21700 | i | i
COc1ccc(CN2CCC(C(=O)N3CCN(c4ccccc4F)CC3)CC2)cc1OC | i | i | i | i | i
COc1ccc(/C=N/NC(=O)C2CCN(c3ncc(C(F)(F)F)cc3Cl)CC2)cc1 | i | ? | 22271 | i | i
CCOc1cc(NC(=O)C2CCCO2)c(OCC)cc1NC(C)=O (centres undefined) | i | i | 17626 | i | i
COC(=O)C1CCN(CC(=O)NC(=O)Nc2ccccc2F)CC1 | nt | i | i | i | i
CSc1ccc(-c2nc(CSCC(=O)N3CCOCC3)c(C)o2)cc1 | i | ? | 22931 | i | i
CCC(/C=C1\Sc2ccc(OC)cc2N1CCO)=C\c1sc2ccc(OC)cc2[n+]1CCO | i | 40.5 | i | i | i
Fc1ccc(CN2CCCCCC2)c(F)c1 | i | i | 22437 | i | i
CC(=NCCN1CCCCC1)c1c(O)n(Cc2ccccc2)c(=O)[nH]c1=O | i | i | 23910 | i | i
COc1ccc2cc(C(=O)N/N=C/c3sc4ccccc4c3O)ccc2c1 | i | 34 | i | i | i
CCCCOC(=O)n1c(SCC(=O)N(C)C)nc2ccccc21 | i | i | 20862 | i | i
Cc1ccc(-n2c([C@@H]3C[C@H]3c3ccccc3)n[nH]c2=S)cc1 | i | i | i | i | i
O=C(Cn1cnc2c(cnn2-c2ccccc2Cl)c1=O)N1CCc2ccccc21 | i | i | 21755 | i | i
CSc1ccccc1NC(=O)C1CCCO1 (centres undefined) | nt | i | 22505 | i | i
COc1cc(Cl)ccc1OCc1cc(C(=O)NC(C)Cc2cnccn2)no1 (centres undefined) | i | i | i | i | i
N#Cc1cc(Cl)c(N2CCOCC2)cc1C#N | i | i | i | i | i
Cc1ccc(C(=O)Oc2cccnc2)cc1[N+](=O)[O-] | i | i | i | i | i
COc1cc(/C=C(\NC(=O)c2cc(OC)c(OC)c(OC)c2)C(=O)NC(C(=O)O)c2ccccc2)cc(OC)c1OC (centres undefined) | i | i | i | i | i
NC(=S)Nc1ccc(Cl)c(Cl)c1 | i | i | i | 52 | ?
COc1ccc(C2SCC(=O)Nc3c2c(C)nn3-c2ccccc2)cc1OC (centres undefined) | i | i | 23949 | i | i
O=C(NCCc1ccc2c(c1)OCO2)Oc1ccccc1 | nt | i | i | i | i
Cc1ccc(C)c(NC(=O)CSc2nnc(CCCCCNC(=O)OC(C)(C)C)o2)c1 | i | i | 26977 | i | i
CN(C)S(=O)(=O)c1cccc(-c2cn3cc(Cl)ccc3n2)c1 | i | i | 17034 | i | i
CCOC(=O)Cc1nnc(NC(=O)c2ccccc2OCC)s1 | i | i | i | i | i
O=C(NC1CCCCC1)C(c1cccnc1)N(C(=O)CCl)c1ccc(F)cc1 (centres undefined) | i | i | i | i | i
SMILES | SARS 3CLpro inh | BoNT A protease | Bead autofluor | Anthrax LF inh2 | BoNT F protease
Cc1ccc(C(=O)N(CN2CCCC2=O)c2ccccc2)cc1 | i | i | ? | i | i
O=C(NC1CCCCCC1)C1CCN(S(=O)(=O)N2CCC3(CC2)OCCO3)CC1 | i | i | i | i | i
CCN(CC)C(=O)c1cncc(C(=O)N(CC)CC)c1-c1ccccc1 | i | i | 20311 | i | i
CCCCCCCCC(=O)N1C(C)CCC1C (centres undefined) | nt | i | i | i | i
CCO/C(=C/c1sc2ccc(OC)cc2[n+]1CCCS(=O)(=O)[O-])CC | i | i | i | i | i
Oc1ccc(C=Nc2cccc3ccccc23)c(O)c1 | i | i | i | i | i
CCCCNC(=O)CCC(=O)Nc1ncc(-c2ccc(C)cc2)n1C | i | ? | 20268 | i | i
